According to PubChem BioAssay AID488969 (Vanderbilt High Throughput Screening Facility, 2010):
The full ranking holds about 110,000 compounds; the median of “z-score” is about -0.1, and the highest 2% start at about 2. What follows is part of a selection rich in the highest values, with near analogues and random picks from the rest. Activity calls are given as the source filed them.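 How the source made its calls: active means z-score in the third read window above 3 or below -3; inactive means the rest.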 Residues, ends and D or L forms follow the SMILES beside them. *: point of attachment. OBn = c1ccc(CO*)cc1

molecular target: Metabotropic glutamate receptor 8 (Rattus norvegicus) (UniProt P70579); test: mGluR8 Gi/Go-coupled signaling modulation – cell-based, rat, thallium flux, HTS, primary screen (AID 488969); conditions: HEK293 rat mGluR8, GIRK (G protein-gated inwardly rectifying potassium channel) thallium flux, FluoZin2; at 10 µM; stronger effect = higher value; submaximal glutamate (EC20) added with thallium
Sequence (P70579 whole entry, looked up): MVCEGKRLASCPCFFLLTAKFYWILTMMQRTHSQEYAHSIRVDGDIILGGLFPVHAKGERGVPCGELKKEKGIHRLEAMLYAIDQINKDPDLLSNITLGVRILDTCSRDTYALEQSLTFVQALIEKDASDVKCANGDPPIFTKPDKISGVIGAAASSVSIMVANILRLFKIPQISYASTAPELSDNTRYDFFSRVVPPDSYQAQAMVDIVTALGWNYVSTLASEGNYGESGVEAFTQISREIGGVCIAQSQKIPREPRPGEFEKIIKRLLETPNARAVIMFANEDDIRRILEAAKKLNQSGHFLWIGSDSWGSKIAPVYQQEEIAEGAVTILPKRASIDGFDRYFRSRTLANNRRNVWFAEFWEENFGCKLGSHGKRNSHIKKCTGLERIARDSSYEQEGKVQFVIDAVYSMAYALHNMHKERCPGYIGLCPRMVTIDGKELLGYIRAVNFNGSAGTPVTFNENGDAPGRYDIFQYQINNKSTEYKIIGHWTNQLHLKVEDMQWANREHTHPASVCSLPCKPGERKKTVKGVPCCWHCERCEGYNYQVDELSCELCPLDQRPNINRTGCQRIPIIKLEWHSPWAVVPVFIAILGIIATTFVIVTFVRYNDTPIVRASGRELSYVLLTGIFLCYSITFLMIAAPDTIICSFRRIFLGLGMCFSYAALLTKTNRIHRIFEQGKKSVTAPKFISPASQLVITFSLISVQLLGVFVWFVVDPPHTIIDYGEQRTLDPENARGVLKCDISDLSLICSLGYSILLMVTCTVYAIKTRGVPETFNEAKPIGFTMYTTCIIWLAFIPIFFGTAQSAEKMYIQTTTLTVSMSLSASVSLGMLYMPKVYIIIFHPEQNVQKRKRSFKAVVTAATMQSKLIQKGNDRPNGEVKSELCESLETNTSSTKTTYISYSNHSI

First: CCC(=O)N1CCc2cc(S(=O)(=O)NCCCOC)ccc21
Second: CCOC(=O)COc1ccc(S(=O)(=O)NCc2cccnc2)cc1
The z-score of the first is lower: -0.216 for the first, 0.014 for the second.

First: Cc1nc2ccccn2c1C(=O)N/N=C/c1ccc2c(c1)OCO2
Second: COc1ccc2nc(C)cc(SCC(=O)N/N=C/c3ccccc3)c2c1
The z-score of the first is lower: 0.65 for the first, 0.834 for the second.

Going from `COCCn1c(SCC(=O)c2ccc3c(c2)OCCO3)nnc1-c1ccoc1C` to `CCOC(=O)c1ccc(Nc2ncnc3ccc(C)cc23)cc1`, the z-score falls from -0.231 to -0.372.

Compared with `O=c1nc(NCc2ccccc2Cl)cn[nH]1`, `O/N=C/c1cc(Cl)ccc1OCc1ccccc1Cl` is lower in z-score: 0.66 for the first, -0.352 for the second.

First: CC(Nc1ccc(Br)cc1)C(=O)N/N=C/c1ccccc1OCc1ccccc1 (centres undefined)
Second: O/N=C/c1cc(Cl)ccc1OCc1cccc2ccccc12
The z-score of the first is lower: -0.283 for the first, 2.76 for the second.

Going from `COc1ccc(NC(=O)C23CCC(C)(C(=O)O2)C3(C)C)cc1` (centres undefined) to `COC(=O)c1ccc(NC(=O)C23CCC(C)(C(=O)O2)C3(C)C)cc1` (centres undefined), the z-score rises from 0.0605 to 2.35.

Compared with `COC(=O)c1cc(NC(=O)C23CCC(C)(C(=O)O2)C3(C)C)cc(C(=O)OC)c1` (centres undefined), `COc1ccc(NC(=O)C2CCN(C(=O)c3ccccc3)CC2)c(OC)c1` is lower in z-score: 0.577 for the first, -1.36 for the second.

Going from `Cc1cs/c(=N\N=C\c2ccccc2)n1Cc1ccco1` to `Cc1csc(=NC(=O)c2ccccc2)n1Cc1ccco1`, the z-score falls from -0.431 to -0.784.

First: CC(C(=O)Nc1ccc(F)c(F)c1F)N(C)CC(=O)Nc1ccccc1Br (centres undefined)
Second: O=C(Nc1ccc(Br)cc1F)c1ccc2c(c1)N(Cc1ccccc1)C(=O)CS2=O (centres undefined)
The z-score of the first is lower: -0.465 for the first, 1.3 for the second.

First: OC(COc1ccc(OCc2ccccc2)cc1)CN1CCCCC1 (centres undefined)
Second: OC(COc1ccc(OCc2ccccc2)cc1)CN1CCOCC1 (centres undefined)
The z-score of the first is higher: 2.76 for the first, -0.0779 for the second.

Going from `O=C(c1ccccc1)c1ccc(OCC(O)CN2CCOCC2)cc1` (centres undefined) to `O=C(c1ccccc1)c1ccc(OCC(O)CN2CCCCC2)cc1` (centres undefined), the z-score rises from -0.0655 to 2.13.

Going from `O=C(c1ccccc1)c1ccc(OCC(O)CN2CCN(S(=O)(=O)N3CCCCC3)CC2)cc1` (centres undefined) to `OC(COc1ccc(OCC(O)CN2CCCCCC2)cc1)CN1CCCCCC1` (centres undefined), the z-score falls from 0.198 to -0.0132.

Compared with `CCn1nnnc1SCC(=O)N(C1CCCCC1)C1CCCCC1`, `Cn1nnnc1SCC(=O)N(C1CCCCC1)C1CCCCC1` is higher in z-score: -0.262 for the first, 2.45 for the second.

Compared with `Cn1nnnc1SCC(=O)NC1CCCCC1`, `Cn1nc(C(=O)NC2CCCCCC2)ccc1=O` is higher in z-score: -0.00615 for the first, 1.32 for the second.

First: Cc1ccc2cc(CN(CCN3CCCC3)C(=O)Nc3ccccc3)c(=O)[nH]c2c1C
Second: Cc1ccc2cc(CN(CCN3CCCC3)C(=O)Nc3ccc(F)cc3)c(=O)[nH]c2c1C
The z-score of the first is lower: -0.236 for the first, 2.05 for the second.

Compared with `Cc1ccc(C)c2[nH]c(=O)c(CN(CCN3CCCC3)C(=O)Nc3ccc(F)cc3)cc12`, `Cc1nn(CC(=O)NCc2cccc3ccccc23)c(=O)c2ccccc12` is lower in z-score: 0.644 for the first, -0.0519 for the second.

Going from `CCC(C)C(N)C(=O)NC(CCC(=O)OCc1ccccc1)C(N)=O` (centres undefined) (H-Ile-Glu(OBn)-NH2; configuration not given here) to `Nc1ncnc2c1ncn2CCNCCc1ccccc1`, the z-score falls from 0.0296 to -0.981.

Compared with `Cc1nc(NCCc2ccccc2F)c(C#N)c(C)c1[N+](=O)[O-]`, `Cc1ccc(C)c(-c2cc(C(=O)NCc3cccs3)c3ccccc3n2)c1` is lower in z-score: 0.24 for the first, -0.0338 for the second.

Compared with `O=C(c1scc2c1CCCC2)N1CCCCC1`, `O=C(OCC(=O)N1CCCCC1)c1cc(NS(=O)(=O)c2ccc(Cl)c([N+](=O)[O-])c2)ccc1O` is lower in z-score: -0.475 for the first, -0.652 for the second.

Compared with `O=C1OC(Cc2ccncc2)C(O)=C1C1=NCCCN1` (centres undefined), `Cc1ccc2c(c1)N(Cc1ccncc1)C(=O)C(C)O2` (centres undefined) is higher in z-score: -0.135 for the first, 0.33 for the second.

First: O=C(O)CCCCCN1C(=O)/C(=C/c2ccncc2)SC1=S
Second: CCC(C)c1ccc(O)c(NC(=O)c2ncn[nH]2)c1 (centres undefined)
The z-score of the first is higher: -0.0629 for the first, -0.374 for the second.

First: CCOc1ccc(Cl)cc1/C=N/O
Second: Cc1cccc(/C=N/n2c(-c3ccccn3)n[nH]c2=S)c1
The z-score of the first is lower: -0.395 for the first, -0.174 for the second.

First: COc1ccc(/C=N/n2c(-c3cccs3)n[nH]c2=S)cc1
Second: Cc1cc(-c2n[nH]c(=S)n2/N=C/c2cccs2)n[nH]1
The z-score of the first is higher: 2.46 for the first, -0.233 for the second.

Compared with `Cc1cc(-c2n[nH]c(=S)n2/N=C/c2cccc([N+](=O)[O-])c2)n[nH]1`, `CCCc1cc(=O)n2[nH]c(-c3ccccc3)cc2n1` is higher in z-score: -0.221 for the first, 0.844 for the second.

First: CCOC(=O)c1c(-c2cccs2)csc1NC(=O)CNCCN1CCOCC1
Second: O=C(COC(=O)Cc1c(Cl)cccc1Cl)NCCC1=CCCCC1
The z-score of the first is higher: -0.205 for the first, -0.34 for the second.

Compared with `CCN(C(=O)COC(=O)c1cc(NS(=O)(=O)c2ccc(Cl)c([N+](=O)[O-])c2)ccc1O)C1CCCCC1`, `CC(NC(=O)COC(=O)c1cc(NS(=O)(=O)c2ccc(Cl)c([N+](=O)[O-])c2)ccc1O)C1CC2CCC1C2` (centres undefined) is lower in z-score: 2 for the first, -0.436 for the second.

Going from `COc1cc(C2NC(=O)NC(O)(C(F)(F)F)C2C(=O)c2cccs2)ccc1O` (centres undefined) to `O=C(Cn1cc(C(=O)c2cccs2)c2ccccc21)NC1CCCCC1`, the z-score falls from -0.852 to -2.37.

Molecule `CCCc1cc(=O)n2[nH]c(C)cc2n1` has a z-score of -0.851.

In the case of `Cc1cs/c(=N\N=C\c2cccc([N+](=O)[O-])c2)n1Cc1ccco1`, the z-score is reported as 5.13 (active).
For `CC1=CC(=O)OC1Cc1ccncc1` (centres undefined), the z-score was 14.2 (active).
For `COc1cccc(/C=N/n2c(-c3cccs3)n[nH]c2=S)c1`, the z-score was 3.25 (active).
For `CCCc1cc(=O)n2[nH]c(-c3ccc(Br)cc3)cc2n1`, the z-score was 3.04 (active).
